Screening data (PubChem BioAssay)
Hits are enriched below; roughly 10% of the tested compounds scored in any of these assays.
PTEN del growth – growth suppression of PTEN-null HCT116, primary screen, cell-based, CellTiter-Glo. HCT116 PTEN-null viability, 60 h; hits give low values. viability, % at 10 µM. 1.2% of 140,000 active. AID 827, 2007;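 active = viability at or below a set limit, 4 SD under the median of all tested compounds, cut at about 3.7% in these data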;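 note: PTEN knockout HCT116 line with beta catenin targeted HCT116 as companion control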
p97 ATPase inh – inhibitors of human p97 ATPase, primary screen, biochemical; inhibition, % at 8 µM; recombinant p97 ATPase, Kinase-Glo ATP luminescence, 3 h; Transitional endoplasmic reticulum ATPase (Homo sapiens), P55072; 0.42% of 220,000 active; in the data active = inhibition above about 15%;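 note: 0% = DMSO vehicle and 100% = wells lacking enzyme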
Insulin prom inh – inhibitors of insulin promoter-driven GFP, primary screen, imaging, TRM-6 cells (human fetal islet line), eGFP reporter, cell count; reporter expression induced with tamoxifen; inhibition, % at 2 µM; 0.9% of 130,000 active; AID 1273, 2008;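 active = inhibition above the mean plus 3 SD, with well images judged a real hit on visual review, cut at about 60% in these data, passing the limit was not always enough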
HCT116 bCat-KO – primary screen for growth suppressors in beta-catenin knockout HCT116 cells (colon tumor, human); HCT116 beta-catenin knockout viability, CellTiter-Glo, 60 h; hits give low values; viability, % at 10 µM; 1.5% of 140,000 active; AID 818, 2007;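 active = viability at or under a set limit, the compound median less 4 SD, cut at about 6% in these data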;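 note: 0% = Hyamine 1622 control at 20 µM and 100% = untreated cell control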
Lmaj promast – Leishmania major promastigote growth inhibition, primary screen; Leishmania major promastigotes, resazurin fluorescence viability; inhibition, % at 10 µM; 9% of 200,000 active; AID 1063, 2008; in the data active = inhibition above about 50%;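 note: promastigotes grown with compound for 44 hours at 28 °C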
ROMK mod – ROMK potassium channel modulators, primary screen, cell-based, thallium flux, MLSMR library; ATP-sensitive inward rectifier potassium channel 1 (Homo sapiens), P48048; Tet-inducible ROMK, thallium flux fluorescence; actives lie on both sides; B-score at 10 µM; 2% of 130,000 active; AID 1918, 2009;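 active = signal ratio slope over the read window, or its plate-corrected B-score, at least 3 SD from the plate mean, either direction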;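 note: B-score of the F/F0 ratio slope over 7 to 12 s after thallium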
Target sequence (P48048 whole entry, looked up): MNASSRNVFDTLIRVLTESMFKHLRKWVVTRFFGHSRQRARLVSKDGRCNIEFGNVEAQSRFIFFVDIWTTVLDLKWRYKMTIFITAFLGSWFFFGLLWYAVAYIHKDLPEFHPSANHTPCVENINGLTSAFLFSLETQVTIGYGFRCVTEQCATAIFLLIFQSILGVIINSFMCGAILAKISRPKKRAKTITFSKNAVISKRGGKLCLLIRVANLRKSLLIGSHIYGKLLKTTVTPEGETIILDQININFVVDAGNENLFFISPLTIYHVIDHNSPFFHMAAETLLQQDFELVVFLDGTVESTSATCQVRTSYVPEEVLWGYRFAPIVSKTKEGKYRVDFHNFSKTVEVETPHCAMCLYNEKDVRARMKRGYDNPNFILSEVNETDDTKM
* = called active by the depositor; nt = no result given.

SMILES	PTEN del growth	p97 ATPase inh	Insulin prom inh	HCT116 bCat-KO	Lmaj promast	ROMK mod
c1ccc(-c2ccc(CN3CCN(c4ncccn4)CC3)cc2)cc1	95	-6	nt	93	-1	nt
CC1(C)OC(=O)C(=Cc2ccc(-c3ccc(Cl)c(C(=O)O)c3)o2)C(=O)O1	nt	10	nt	nt	-1	0.3
O=C(c1ccco1)N1CCN(CC2CC3C=CC2C3)CC1 (centres undefined)	109	-1	-24	107	93*	nt
C/C(Cn1cnc([N+](=O)[O-])n1)=N/NC(=O)COc1c(Cl)cc(Cl)cc1Cl	86	-2	-17	94	23	-0.74
CCOC(=O)/C=C/COc1ccccc1[N+](=O)[O-]	nt	3	nt	nt	8	0.0064
CCC(=O)/C=C1/Sc2ccccc2N1CC	88	0	-329	81	49	0.026
Nc1ncncc1-c1ccc2ccccc2c1	nt	2	nt	nt	nt	nt
CCN(CC)CCNC(=O)c1ccc(NC(=O)c2cn(-c3ccccc3)nc2-c2cccs2)cc1	nt	2	nt	nt	100*	-0.61
O/N=C/c1cc(Br)ccc1OCc1ccc(F)cc1	nt	1	-19	nt	100*	nt
COC(=O)C1CCN(CCCOc2ccc(CN3CCN(c4ccc([N+](=O)[O-])cc4)CC3)cc2)CC1	nt	-6	nt	nt	95*	-0.92
Cc1ccccc1CN1CCN(S(=O)(=O)c2ccc(F)cc2)CC1	92	-1	-31	99	40	-1.5
CCCc1cc(=O)[nH]c(SCC(=O)Nc2ccc(Br)cc2Br)n1	nt	4	nt	nt	-1	-0.16
O=C(Nc1sc2c(c1C(=O)c1ccc(Cl)cc1)CCCC2)c1cccnc1	77	-10	-9	83	9	nt
COc1cccc(Cn2cnc3c(NS(=O)(=O)c4ccc(Cl)cc4)c(C)c(C)cc32)c1	92	1	-88	89	50*	nt
Cc1ccc(S(=O)(=O)NCCN(CCNS(=O)(=O)c2ccc(C)cc2)S(C)(=O)=O)cc1	108	-3	-43	91	-5	-1.1
CCOC(=O)CSC1=C(C#N)C(C)C2=C(CCCC2=O)N1 (centres undefined)	90	4	-18	95	-3	0.21
CC1CN(CCCOc2ccccc2[N+](=O)[O-])CC(C)O1 (centres undefined)	89	-3	11	89	90*	-0.17
COc1ccc(C2(CNC(=O)c3ccc(OC)c([N+](=O)[O-])c3)CCCCC2)cc1OC	69	2	-55	73	87*	-0.7
COc1ccccc1NC(=S)N(Cc1cccnc1)Cc1ccco1	nt	2	-44	nt	17	0.26
CCCCC[n+]1ccn(C2=C([O-])c3ccccc3C(=O)/C2=N\S(=O)(=O)c2ccccc2)c1	5	3	22	3.3*	91*	nt
CCC(C)n1c(/C=C/c2ccccc2)nc2ccccc21 (centres undefined)	78	-6	66	77	93*	nt
CC(C)N1C(=O)S/C(=C/c2ccc(Sc3nc4ccccc4[nH]3)o2)C1=O	18	1	-38	11	83*	-0.6
Cc1ccc(C)c(C(=O)Cn2ncc(Cl)c(Cl)c2=O)c1	1.3*	-1	-269	1.8*	95*	nt
CN(Cc1ccccc1)C(=O)COC(=O)CCNC(=O)c1ccccc1Cl	nt	3	nt	nt	-6	-0.028
CCN(CC)S(=O)(=O)c1cc(NC(=O)CSc2nccn2C)ccc1C	nt	5	nt	nt	7	1.2
SMILES	PTEN del growth	p97 ATPase inh	Insulin prom inh	HCT116 bCat-KO	Lmaj promast	ROMK mod
O=C(CCC(=O)c1cccs1)c1cccs1	99	4	81*	101	-5	nt
CC(C)=CCCC(C)CN1CCC(N2CCC(C(=O)NC(C)C)CC2)CC1 (centres undefined)	nt	-2	nt	nt	83*	-0.12
CCC(=O)NC1=C(NC(C)c2ccccc2)C(=O)c2ccccc2C1=O (centres undefined)	68	-6	-16	67	-5	0.0011
CNC(=S)N/N=C1\C(=O)c2cccc3cccc1c23	1.2*	4	13	2.6*	37	nt
CC1(C)CC(=O)C(C=Nc2ccccc2Sc2ccccc2)=C(O)C1	88	4	38	94	71*	-0.2
COc1cc(C(=O)Nc2ccc3c(c2)N(C(=O)CN2CCN(C)CC2)c2ccccc2CC3)cc(OC)c1OC	nt	2	nt	nt	nt	nt
Cc1cc(C)n(CC(=O)O)n1	100	1	-28	90	-2	nt
CCOC(=O)c1ccc(N2C(=O)CC(N3CCC(Nc4ccc(F)cc4)CC3)C2=O)cc1 (centres undefined)	112	-4	-23	99	4	-0.11
Cc1ccccc1Nc1c(-c2ccccn2)nc2ccccn12	nt	3	nt	nt	100*	-1.1
CCN1/C(=C/C=C/C=C/c2sc3ccccc3[n+]2CC)Sc2ccccc21	1.7*	2	-355	1.2*	100*	nt
CSc1ccccc1NC(=O)CSc1nnnn1-c1ccccc1SC	101	2	-60	96	67*	nt
CCOc1ccccc1OCCOc1ccccc1CC	91	-1	nt	62	-1	nt
C[C@H](NC(=O)Nc1ccc2c(c1)OCCO2)C(=O)O	90	-3	nt	82	-5	1.4
CCc1ccc(S(=O)(=O)c2nnn3c2nc(NCCNC(C)=O)c2ccccc23)cc1	nt	-2	83*	nt	-8	0.43
COc1ccc(-c2c(NC(=O)c3ccco3)n(-c3ccc(C)cc3)nc(C)c2=O)cc1	nt	9	nt	nt	nt	nt
Oc1ccccc1N1CCN(CC(O)COCc2ccccc2Cl)CC1 (centres undefined)	nt	-3	-29	nt	85*	0.022
CCCCC(CC)C1OCC(CN2CCCC2)O1 (centres undefined)	82	2	-28	70	84*	-0.47
N#CCCN/N=C(\Cc1nc2ccccc2[nH]1)c1ccccc1	97	5	31	99	3	-0.048
Cc1ccc(NC(=O)c2cc(C(=O)c3cc(Cl)ccc3O)cn(-c3ccc(C)cc3)c2=O)cc1	33	-4	17	46	99*	nt
O=C(Nc1cccc(Cl)c1)c1ccc(F)c(S(=O)(=O)NCc2ccc3c(c2)OCO3)c1	77	1	-14	82	21	-0.99
Cc1cc(C)c(S(=O)(=O)N(C2=NCCS2)S(=O)(=O)c2c(C)cc(C)cc2C)c(C)c1	98	3	-20	96	98*	-1.4
CC(=O)Nc1ccc(N2CCN(Cc3ccccc3F)CC2)cc1	100	1	-10	95	50*	nt
O=C(Nc1nc2ccccc2s1)C1CCCN1S(=O)(=O)c1ccc(Cl)cc1 (centres undefined)	79	2	-15	80	99*	nt
COc1ccc(NS(=O)(=O)c2cccc(NC(=O)c3ccc(S(=O)(=O)N4CCCCCC4)cc3)c2)cc1	13	5	-33	11	97*	nt
Cc1ccccc1Cn1c(C(=O)OC(C)C)cc2c1ccn2C	62	-3	-60	72	30	nt
CC(C)OC(=O)c1cccc(NC(=O)CSc2nnc(N)s2)c1	nt	-2	15	nt	10	nt
